Data published in PubChem BioAssay AID1650 (Southern Research Specialized Biocontainment Screening …, 2009).
Results with a measured potency or affinity are listed apart. A number with no mark means an inactive call. How the calls were made is not given here.

Assay: mammalian cell viability reduction – secondary assay, cytotoxicity control for West Nile virus antiviral project, dose response (AID 1650)
Conditions: Mammalian host cell viability, cytotoxicity counter-screen; series mostly up to 10 µM; viability: at the top concentration

Row | SMILES | viability
1 | CCN1CCN(C(=S)Nc2ccc3nc(N4CCN(CC)CC4)cc(C)c3c2)CC1 | 84.6% [at 20 µM]
2 | CCCCCCOC(=O)C(C#N)c1nc2ccccc2nc1N1CCN(C)CC1 (stereo not given) | 76.1%
3 | Cc1ccc(-c2nc3ccccc3n3nnnc23)cc1 | 77.4% [at 20 µM]
4 | CC(=O)OCCCNc1cc(Sc2ccc(C)cc2)c2nonc2c1[N+](=O)[O-] | 87%
5 | Cc1cc(C)c(-c2csc(NC(=O)/C=C/c3cccs3)n2)c(C)c1 | 71.9%
6 | CCN(CC)CCNC(=O)c1ccc(NC(=O)/C=C/c2ccc3ccccc3n2)cc1 | 86.2%
7 | CN1CCCC(CC2Oc3ccccc3Sc3ccccc32)C1 (stereo not given) | 82.1%
8 | COCCN1CCCC(CNCc2cn(C)nc2-c2ccc(Oc3ccccc3)cc2)C1 (stereo not given) | 84.1%
9 | N#Cc1ccc(-c2ccc(F)cc2)nc1Oc1ccc(Cl)c(Cl)c1 | 79.6%
10 | CN1CCN(C(=O)CCN2C(=O)/C(=C/c3ccccc3Cl)SC2=S)CC1 | 72.8%
